GLS inh: inhibitors of human glutaminase (GLS). 410,000 tested, 0.21% active. GLS enzymatic activity, qHTS titration. Potency, µM (doses to about 45.5 µM), usual class: inhibitors. O94925. AID 624170
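hKGA in 45 mM KH2PO4 (pH 8.2), 0.02% Tween-20 with compound, then 1mM L-Glutamine (stock as added) plus glutamate oxidase/HRP/Amplex red coupling mix. Fluorescence read initially and after 30 min at RT; signal change reflects glutamate formation.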
BAZ2B inh: blocks human BAZ2B. Q9UIF8. AlphaScreen BAZ2B-H3K14Ac peptide displacement. Potency, µM (doses to about 114 µM), hits mostly inhibitors. 360,000 tested, 4.4% active; note: nearly all actives have a fitted effect of over 60% in size
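AlphaScreen displacement: compounds (up to 110uM) incubated 30 min at room temperature with a preformed 50 nM BAZ2B/50 nM biotinylated H3K14Ac peptide complex in PBS pH 7.4 with Tween-20. Donor and acceptor beads at 10 ug/mL final added, 20 min light-protected before reading.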
JMJD2A Tudor inh: blocks the human JMJD2A Tudor domain. Potency, µM (series often up to 114 µM), most hits filed as inhibitors. AID 504339. 390,000 tested, 4.4% active. AlphaScreen JMJD2A-Tudor / H3K4me3 peptide binding. O75164; note: nearly all actives have a fitted effect of over 50% in size
G9a block: blocks human histone lysine methyltransferase G9a | Potency, µM (highest dose often 102 µM), hits mostly inhibitors | G9a H3K9 monomethylation, AlphaScreen, 2 h | AID 504332 | 350,000 tested, 8.8% active | Q96KQ7; note: nearly all actives have a fitted effect of over 75% in size
Target sequence (Q96KQ7 913-1193 limits assumed): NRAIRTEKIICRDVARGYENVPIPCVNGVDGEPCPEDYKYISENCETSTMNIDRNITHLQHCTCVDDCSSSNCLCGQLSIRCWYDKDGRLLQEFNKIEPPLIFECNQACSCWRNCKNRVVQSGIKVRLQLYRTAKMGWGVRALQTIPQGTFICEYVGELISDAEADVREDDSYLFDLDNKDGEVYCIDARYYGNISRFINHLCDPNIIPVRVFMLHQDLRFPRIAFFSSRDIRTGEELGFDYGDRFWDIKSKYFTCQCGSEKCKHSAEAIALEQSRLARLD
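Step 1: enzyme (final 20 nM) with compound, 15 min RT. Step 2: substrate peptide 500 nM and SAM 20 uM, 2 h RT. Step 3: anti-H3K9me1 antibody and AlphaScreen beads, 10 min, then plate read.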
HP1b binding inh: blocks HP1-beta chromodomain binding to methylated histone tails | AlphaScreen HP1-beta / biotin-H3K9me3 peptide binding | Potency, µM (highest dose often 114 µM), actives largely listed as inhibitors | 390,000 tested, 0.56% active; note: nearly all actives have a fitted effect of over 70% in size
Target sequence (P83916 whole entry, looked up): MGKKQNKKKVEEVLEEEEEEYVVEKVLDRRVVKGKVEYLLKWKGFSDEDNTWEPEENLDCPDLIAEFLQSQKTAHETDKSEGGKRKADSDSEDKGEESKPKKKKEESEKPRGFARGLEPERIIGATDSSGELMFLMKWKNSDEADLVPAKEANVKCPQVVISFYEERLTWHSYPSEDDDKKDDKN
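HP1-beta protein (50 nM final) preincubated 30 min at room temperature with biotinylated H3(1-18)K9me3 peptide (50 nM) in PBS pH 7.4, 0.01% Tween-20, then compound added for 30 min. AlphaScreen streptavidin donor/nickel chelate acceptor beads (10 ug/mL final), 30 min dark, luminescence read.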
Large screens that a line does not name were inactive. Compounds with a hit are over-represented: about 10% of the library has one in this group of screens. Calls come from the whole dose curve; as a rule, active = well fitted curve in the direction sought with a large enough effect; inconclusive = small, poorly fitted or top-dose-only effect, or another doubt; inactive = no such curve, though single readings can be large; an effect the other way counts as inactive or inconclusive.

COc1ccc(-c2noc(CCC(=O)NCc3ccc(C)cc3)n2)cc1	none
O=[N+]([O-])c1ccc(CN2CCCCCC2)s1	BAZ2B inh 40µM, JMJD2A Tudor inh 20µM, G9a block 10µM, HP1b binding inh 3.2µM
Cc1nc(NC(=O)COC(=O)CCC(=O)c2cccs2)c(Cl)cc1Cl	none
CC(=O)c1ccc(NC(=O)c2ccc(-c3nc(COc4ccc(C)cc4)c(C)o3)cc2)cc1	G9a block inconclusive, HP1b binding inh 44.7µM
Cc1ccc(S(=O)(=O)N2CCCCC2)cc1NC(=O)CSCC(=O)O	G9a block 50µM
Cc1nn(-c2ccccc2)c(C)c1NC(=O)COC(=O)CCCOc1ccccc1	none
O=C(Nc1ccc(Oc2ccccc2)cc1)C1CCCO1 (stereo unspecified)	JMJD2A Tudor inh 100µM
Cc1ccc(CN2CCSc3ccc(C(=O)NCc4cccnc4)cc32)cc1	BAZ2B inh inconclusive, JMJD2A Tudor inh 40µM, G9a block inconclusive
CC1=NN(c2ccc(C(=O)O)cc2)C(=O)/C1=C/c1ccc(-c2ccccc2F)o1	BAZ2B inh inconclusive, G9a block 7.94µM (no result: GLS inh, JMJD2A Tudor inh, HP1b binding inh)
Cc1ccc(CNC(=O)c2ccc(N3CCC4(CC3)CC(c3cccc(Br)c3)=NO4)c([N+](=O)[O-])c2)cc1	none
Oc1ccc(Nc2nc(NCC3CCCO3)c3ccccc3n2)cc1 (stereo unspecified)	BAZ2B inh inconclusive, JMJD2A Tudor inh inconclusive, G9a block 50µM
Cc1ccc(-c2cc(C(=O)N3CC(C)OC(C)C3)c3ccccc3n2)o1 (stereo unspecified)	G9a block 10µM
CCNC(=S)/C(=C(/[O-])c1ccc([N+](=O)[O-])cc1)[n+]1ccccc1	none (no result: G9a block)
Nc1c(Cl)cc(N=Nc2ccccc2)cc1Cl	JMJD2A Tudor inh 14µM, HP1b binding inh inconclusive (no result: BAZ2B inh, G9a block)
Cc1ccc(S(=O)(=O)CCC(=O)Nc2cc(Cl)ccc2-n2cncn2)cc1	G9a block 56µM
COc1ccc(-c2c(C#Cc3ccsc3)c3cc(-c4ccc(OC)nc4)ccc3n2C)cc1	none
COc1ccc2sc3cccc(NCCN(C)C)c3c(=O)c2c1	none (no result: BAZ2B inh, JMJD2A Tudor inh, G9a block, HP1b binding inh)
Cc1ccccc1NC(=O)CN1C(=O)C2C3CC(C(Br)C3Br)C2C1=O (stereo unspecified)	JMJD2A Tudor inh inconclusive, G9a block 5µM, HP1b binding inh inconclusive
C=CCNC(=S)/C(=C(/[O-])c1ccc([N+](=O)[O-])cc1)[n+]1ccccc1	G9a block 45µM
O=C(NC1CC1)C1Nc2ccc(OC(F)(F)F)cc2C2C=CCC12 (stereo unspecified)	none (no result: BAZ2B inh, G9a block)
CN1CCCC(CC2Oc3ccccc3Sc3ccccc32)C1 (stereo unspecified)	BAZ2B inh 50µM, JMJD2A Tudor inh 8.9µM, G9a block inconclusive, HP1b binding inh inconclusive
CC(C)NC(=O)CN(C(=O)CCC(=O)Nc1nccs1)c1ccc2c(c1)OCO2	none
CN(C)c1ccc(CNC(=O)c2cc(S(=O)(=O)N3CCOCC3)cn2C)cc1	G9a block 40µM
Cc1ccc(C)c(NC(=O)NNC(=O)c2cc3occc3[nH]2)c1	BAZ2B inh inconclusive
COc1cccc(-n2c(SCC(N)=O)nnc2-c2ccco2)c1	none
CC(C)N1C(=O)S/C(=C/c2ccc(Sc3nc4ccccc4[nH]3)o2)C1=O	G9a block 70.8µM
Cc1ccccc1/C=C/c1cccc[n+]1C	G9a block inconclusive
CNC(=O)Nc1ccc2nc(C)oc2c1	G9a block inconclusive
O=C(CNCc1ccc(Cl)cc1)Nc1cc(S(=O)(=O)N2CCCC2)ccc1Cl	JMJD2A Tudor inh 3.5µM, HP1b binding inh inconclusive (no result: BAZ2B inh, G9a block)
Cc1ccc(S(=O)(=O)N(CC(=O)N=Nc2c(O)[nH]c3ccccc23)c2ccc(C)c(C)c2)cc1	JMJD2A Tudor inh inconclusive
CC1=C(c2ccc(C)cc2)S(=O)(=O)NC1=NCCCN1CCN(c2ccc(F)cc2)CC1	G9a block inconclusive
COc1ccccc1N1CCN(c2ccc(N3C(=O)CCC3=O)cc2[N+](=O)[O-])CC1	G9a block inconclusive
Cc1ccc(NC(=S)NC(CO)C(O)c2ccc([N+](=O)[O-])cc2)cc1 (stereo unspecified)	none
COCCN1C(=O)C(=O)/C(=C(/O)c2cccc(OC)c2)C1c1ccco1 (stereo unspecified)	BAZ2B inh 79.4µM, JMJD2A Tudor inh inconclusive (no result: G9a block)
COc1ccc(C(=O)Nc2ccc3nc(N4CCC(C)CC4)cc(C)c3c2)cc1	none
CCCCn1c(N)c(N(CC(C)C)C(=O)C2CCN(C(=O)c3ccc(Cl)cc3)CC2)c(=O)[nH]c1=O	G9a block inconclusive
c1ccc2c(-c3[nH]ncc3CNCCCn3ncc4ccccc43)cccc2c1	BAZ2B inh inconclusive, JMJD2A Tudor inh 20µM (no result: G9a block)
Cn1c(=O)c2c(nc(N/N=C/c3ccncc3)n2Cc2ccccc2)n(C)c1=O	GLS inh 12.6µM
O=C(CCN1CCN(Cc2ccccc2)CC1)NNC(=O)Cc1ccc(Cl)c(Cl)c1	none
CN(C)C(=S)NC(=NCc1ccc([N+](=O)[O-])cc1)c1ccccc1	G9a block 71µM
O=C(NNc1ccccn1)c1ccccc1CC[N+](=O)[O-]	GLS inh inconclusive
CCOc1ccccc1NC(=O)CSc1nnc2ccc(-c3cccnc3)nn12	none
COc1cc(NC(=O)CSc2nc3ncnc(N)c3[nH]2)c(C(=O)O)cc1OC	none
NC(=O)c1c(NC(=O)c2ccc([N+](=O)[O-])o2)sc2c1CCCC2	none
CN(C)c1ccc(N=Nc2cccc(F)c2)cc1	BAZ2B inh 4.5µM, JMJD2A Tudor inh 8.9µM, G9a block 10µM, HP1b binding inh 6.3µM
COc1ccc(N2CCN(C(CNC(=O)C3CCCCC3)c3ccco3)CC2)cc1 (stereo unspecified)	G9a block 45µM, HP1b binding inh inconclusive
CC(C)c1nnc2n1N=C(c1ccc(Cl)cc1)CS2	none (no result: G9a block)
CCn1c(SCC#N)nc2c(c1=O)C1(CCCC1)Cc1ccccc1-2	none
CC[n+]1c(C)sc2cc(C)ccc21	G9a block inconclusive
Cc1ccccc1NC(=O)CC1NCCNC1=O (stereo unspecified)	none
CC(=O)C1=C(C)NC(=O)NC1/C=C/c1ccccc1 (stereo unspecified)	none
CCCOn1nnnc1-c1ccccc1	none
Cc1ccc2nc(SCC(=O)Nc3ccc(C)c([N+](=O)[O-])c3)[nH]c2c1	BAZ2B inh inconclusive, G9a block 11µM
O=C(O)COc1cccc(/C=C2/SC(=S)N(Cc3ccccc3)C2=O)c1	BAZ2B inh inconclusive, JMJD2A Tudor inh 50µM, G9a block 45µM
C1COCCNCCOCCOCCN1	none
COc1cc(OC)c(Nc2cc(C)nc3ncnn23)cc1Cl	G9a block 11µM
CCOC(=O)c1c(NC(=O)COC(=O)/C=C/c2ccco2)sc2c1CC(C)(C)NC2(C)C	BAZ2B inh inconclusive, JMJD2A Tudor inh inconclusive, G9a block 16µM, HP1b binding inh inconclusive

Bioassay records as filed in PubChem.
